The target in this test is Galactokinase (Homo sapiens) (UniProt P51570). Put plainly: qHTS for Inhibitors of Human Galactokinase (GALK): Confirmation Assay for SAR round 4. Conditions: recombinant GALK, ADP-Glo luminescence, 1 h. The source says:
Inherited deficiency of galactose-1-phosphate uridyltransferase (GALT) can result in a potentially lethal disorder called Classic Galactosemia (OMIM 230400). Several lines of evidence indicate that an elevated level of galactose-1-phosphate (gal-1-p), the product of galactokinase (GALK), is a major, if not sole, pathogenic mechanism in patients with classic galactosemia. Therefore, finding inhibitors of GALK is a potential novel therapy for this inherent metabolic disease and is the long term goal of this project. Active compounds observed in the qHTS GALK assay (AID: 1868) were cherry picked and re-screened for validation. GALK (provided by Kent Lai) was assayed using ATP and D-(+)-Galactose (Sigma-Aldrich cat# G0750) as substrates. Promega ADP-Glo technology was used to detect the ADP product formed after the kinase reaction. […]
Two uL/well of ATP-buffer solution (35 uM ATP, 20mM HEPES pH8.0, 5 mM MgCl2, 60 mM NaCl, 1 mM DTT, 0.01% BSA final concentration) was dispensed into 1536-well, assay plates (Greiner, solid white medium-binding plates) with Aurora Discovery BioRAPTR Flying Reagent Dispenser (FRD; Beckton-Dickenson). […] Luminescence was detected with the ViewLux plate reader (Perkin Elmer, Waltham, MA) using a 1 sec exposure time and 2x binning.
Background: qHTS replaces the single test concentration by a dilution series.

Molecules are shown by their SMILES. Results filed as inconclusive are left out. Calls of active or inactive are those of the source. Calls follow the shape of the dose curve; as a rule, active = well fitted inhibition curve with a large enough effect; inconclusive = small, poorly fitted or top-dose-only effect; inactive = flat fitted curve, though single readings scatter.

Drawing on PubChem BioAssay AID743373 (National Center for Advancing Translational Sciences (NCATS), 2014), this text covers Potency for 2 molecules.

Sequence of Galactokinase (Homo sapiens) (P51570 whole entry, looked up): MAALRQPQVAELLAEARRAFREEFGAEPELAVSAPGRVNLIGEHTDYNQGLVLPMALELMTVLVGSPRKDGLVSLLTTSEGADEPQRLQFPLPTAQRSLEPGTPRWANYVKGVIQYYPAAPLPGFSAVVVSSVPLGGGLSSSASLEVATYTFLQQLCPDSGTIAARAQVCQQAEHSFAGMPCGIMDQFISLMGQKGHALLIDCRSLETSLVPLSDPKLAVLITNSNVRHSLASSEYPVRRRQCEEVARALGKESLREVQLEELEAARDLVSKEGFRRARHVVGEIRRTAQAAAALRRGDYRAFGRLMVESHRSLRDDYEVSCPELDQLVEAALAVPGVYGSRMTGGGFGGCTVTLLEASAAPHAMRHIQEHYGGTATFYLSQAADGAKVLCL

With `Cn1cc(Br)c(C2N=C(Nc3nc4ccccc4o3)NC3=C2C(=O)CCC3)n1` (configuration not stated), the Potency is 4.32 µM (active).

With `CC1=C(C(=O)Nc2nncs2)C(c2nn(C)cc2Cl)N=C(Nc2nc3ccccc3o2)N1` (configuration not stated), the Potency was 6.85 µM (active).
